# In PubChem BioAssay:
# Active and inactive are the calls of the source.
# Legend:
# Albumin (Bos taurus) = Albumin (Bos taurus) (UniProt P02769); assay: bovine serum albumin binders on microarray, profiling panel, artefact control for SMM control protein annotation, biochemical, small-molecule microarray, Alexa647 label, 635/667 nm fluorescence (AID 1118); details: BSA-A647 binding, fluorescence 635 nm, higher = more signal;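 further: score merges 667 nm emission intensity and signal-to-noise per printed compound spot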
# [1] = small-molecule microarray binders of probe aXIP, primary screen, biochemical, NeuroSMM set, 635/667 nm fluorescence (AID 1119); details: higher = more signal, called active from +8 up or from −8 down;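 further: probe is the protein aXip251-270 applied at 1 µg/mL to compound-printed slides; binding of probe to printed compounds measured as 667 nm fluorescence plus signal to noise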
# [2] = small-molecule binders of probe aNOTCH3, primary screen, biochemical, small-molecule microarray, 635/667 nm fluorescence (AID 1120); details: higher = more signal;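 further: probe is a biotin-tagged antibody raised against NOTCH3 rather than NOTCH3 protein; score merges spot fluorescence near 667 nm with spot signal to noise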
# [3] = small-molecule binders of probe aNOTCH2, primary screen, biochemical, small-molecule microarray, 635/667 nm fluorescence (AID 1121); details: higher = more signal;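 further: score merges feature fluorescence read at 667 nm with its signal to noise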
# [4] = molecular target: Carbonic anhydrase 2 (Homo sapiens) (UniProt P00918); assay: CAII small-molecule binders, profiling panel, biochemical, small-molecule microarray, Alexa647-labelled CAII (AID 1122); details: CAII-A647 binding fluorescence, higher = more signal
# [5] = COS7 lysate on small-molecule microarray, probe aHis, 635 nm (AID 1123); details: COS7 cell lysate, fluorescence, higher = more signal;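 further: z-score combines 667nm fluorescence intensity with signal-to-noise per printed compound spot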
# [6] = compound binding in COS7 lysate, probe aLAP1, primary screen, cell lysate, small-molecule microarray (AID 1124); details: probe aLAP1, fluorescence, higher = more signal;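 further: lysate comes from COS7 cells expressing LAP1 and is applied at 0.3 µg/mL; score merges spot fluorescence near 667 nm with signal-to-noise over triplicate slides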
# Sam68 (KHDRBS1) = assay: Sam68 small-molecule binders, primary screen, biochemical, small-molecule microarray, 635 nm fluorescence (AID 1125); details: small-molecule microarray binding, higher = more signal;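 further: score merges 667 nm channel intensity with signal to noise over triplicate slides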
# [7] = test system: Chordin-like protein 2 (CHRDL2); assay: CHRDL2 small-molecule binders, primary screen, biochemical, small-molecule microarray, 635 nm fluorescence (AID 1126); details: small-molecule microarray binding, fluorescence 635 nm; higher = more signal;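 further: printed compound slides probed with Chrdl2 protein at 4 µg/mL for 1 h at 4 C; score merges 667 nm emission intensity with signal to noise over three replicate slides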
# [8] = molecular target: Concanavalin-A (Canavalia ensiformis) (UniProt P02866); assay: ConA small-molecule binders, primary screen, artefact control for SMM control protein annotation, biochemical, small-molecule microarray, Alexa647 label, 635 nm (AID 1127); details: ConA-A647 binding fluorescence, higher = more signal;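 further: z combines 667 nm emission intensity with signal-to-noise across three replicate slides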
# Concanavalin-A (Canavalia ensiformis), sequence (P02866 whole entry, looked up): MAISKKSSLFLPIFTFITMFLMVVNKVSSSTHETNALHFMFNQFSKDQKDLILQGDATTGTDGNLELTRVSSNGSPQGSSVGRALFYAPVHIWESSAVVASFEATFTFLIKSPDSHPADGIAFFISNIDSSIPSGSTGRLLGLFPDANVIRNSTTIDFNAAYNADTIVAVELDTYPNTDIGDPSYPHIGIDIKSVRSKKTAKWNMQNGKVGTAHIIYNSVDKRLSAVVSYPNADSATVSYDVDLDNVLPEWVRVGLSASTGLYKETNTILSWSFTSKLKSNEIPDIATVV
# Albumin (Bos taurus), sequence (P02769 whole entry, looked up): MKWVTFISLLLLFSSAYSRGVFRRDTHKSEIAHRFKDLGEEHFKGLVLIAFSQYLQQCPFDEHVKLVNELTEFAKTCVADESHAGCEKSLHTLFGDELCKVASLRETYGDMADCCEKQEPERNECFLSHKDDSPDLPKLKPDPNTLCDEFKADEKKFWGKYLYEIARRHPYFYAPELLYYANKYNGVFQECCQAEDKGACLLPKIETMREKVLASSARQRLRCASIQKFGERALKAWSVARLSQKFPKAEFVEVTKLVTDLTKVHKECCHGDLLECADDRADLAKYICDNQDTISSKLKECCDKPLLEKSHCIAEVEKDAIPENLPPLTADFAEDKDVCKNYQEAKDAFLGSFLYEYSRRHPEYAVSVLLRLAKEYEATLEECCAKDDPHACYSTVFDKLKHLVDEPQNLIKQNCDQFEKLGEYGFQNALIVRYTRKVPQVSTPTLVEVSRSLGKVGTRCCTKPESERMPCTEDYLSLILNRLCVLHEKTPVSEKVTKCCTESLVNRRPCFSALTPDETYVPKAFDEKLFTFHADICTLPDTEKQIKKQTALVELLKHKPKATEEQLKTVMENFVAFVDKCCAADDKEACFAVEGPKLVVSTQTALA
Compound,composite z-score (Albumin (Bos taurus)),composite Z-score [1],composite z-score [2],composite z-score [3],composite z-score [4],composite z-score [5],composite z-score [6],composite z-score (Sam68 (KHDRBS1)),composite z-score [7],composite z-score [8]
CCOC(=O)[C@H](CC(C)C)NC(=O)CCC1CC(OC(=O)NCCc2ccc(F)cc2)CC2(CCCC(COC(=O)NCc3ccccc3)O2)O1 (stereo not given in full),0.173,-0.0657 (inactive),0.257,-0.131,0.274,1.27,0.362,1.14,0.623,0.754
CC(C)CN1CCc2nc(-c3ccccc3)c3c(c2CC1)CO[C@@H](C)C3,-0.249,-0.002 (inactive),0.154,-0.16,-0.143,-0.258,-0.673,-0.168,0.74,0.0721
c1ccc(C2NCCc3c2[nH]c2ccccc32)cc1 (stereo not given),0.0809,-0.0389 (inactive),0.0876,-0.053,0.743,-0.0295,-0.0502,-0.409,0.195,-0.082
CCOC(=O)CCN1C(=O)[C@H]2[C@H]3[C@H](O)[C@H](O)CC(=NOCc4ccccc4)[C@@H]3CC[C@H]2C1=O,0.762,0.415 (inactive),-0.0996,-0.199,0.381,0.317,0.784,0.37,0.116,0.246
O=C1C[C@]2(c3ccc([N+](=O)[O-])cc3)C(=O)N(CCN3CCOCC3)c3cc(CO)ccc3[C@H]2N1CC12CC3CC(CC(C3)C1)C2,0.89,0.83 (inactive),-0.185,-0.174,0.185,0.253,0.713,-0.631,-1.03,-0.163
CC(CCN1CCc2nc(-c3ccccc3)c(-c3ccccc3)cc2C1)=NOC(C)CN1CCCCc2nc(C)c(C)cc21 (stereo not given),0.56,0.766 (inactive),0.0379,-0.14,0.209,0.789,0.154,1.28,0.308,1.05
COCCOC(=O)N1C(=O)[C@@]2(c3cc(C#CC4(O)CCCCCC4)ccc31)[C@H](c1ccc(OCCO)cc1)N1[C@H](c3ccccc3)[C@H](c3ccccc3)OC(=O)[C@H]1[C@@H]2C(=O)NC[C@H](O)c1ccccc1,0.203,-0.317 (inactive),0.0039,-0.115,0.367,1.71,0.288,1.29,-0.0516,1.12
COc1cccc([C@H]2Oc3ccc(OC)cc3C(=NOC(C)CN3CCCc4nc(C)c(C)cc43)[C@@H]2O)c1 (stereo not given in full),-0.605,0.904 (inactive),0.119,-0.0527,0.431,0.298,0.532,1.14,0.414,-1.16
O=C(NN=C1C[C@@H](O)[C@@H](O)[C@@H]2[C@@H]3C(=O)N(c4cccc(Oc5ccccc5)c4)C(=O)[C@@H]3CC[C@@H]12)OCc1ccccc1,0.564,0.187 (inactive),0.0425,-0.0995,-0.249,0.36,-0.0773,0.24,0.162,0.277
C[C@@H]1C=CCC(=O)OC[C@H](C)C(=O)N2CCC[C@H]2C(=O)OC1,-0.12,0.608 (inactive),-0.143,-0.0338,-0.0527,-0.0199,0.0742,1.14,1.58,0.182
CCOC(=O)[C@H](CC(C)C)NC(=O)CCC1CC(OC(=O)NCc2cccc3ccccc23)CC2(CCCC(COC(=O)NCCN3CCOCC3)O2)O1 (stereo not given in full),0.363,0.0928 (inactive),-0.0014,-0.19,0.306,0.934,0.324,1.3,0.915,0.793
CC(C)=CCCC(C)=CCON=C1[C@H]2CCn3c(=O)n(C)c(=O)n3[C@H]2[C@H](O)[C@@H]2O[C@H]12,-0.286,-0.0793 (inactive),0.0297,-0.14,0.295,0.482,0.644,1.27,0.916,0.941
O=C1[C@H]2[C@H]3[C@H](O)[C@H](O)CC(=NO[C@@H]4O[C@H](CO)[C@@H](O)[C@H](O)[C@H]4O)[C@H]3CC[C@H]2C(=O)N1Cc1ccccc1,-0.258,-0.304 (inactive),0.0145,-0.127,-0.457,0.904,0.0052,1.32,-0.564,0.0723
COCCCNC(=O)[C@@]1(C)c2ccccc2C(=O)N(Cc2ccc(OC(F)(F)F)cc2)[C@H]1c1ccc(CO)cc1,-0.881,-0.17 (inactive),-0.271,-0.0836,0.174,0.125,0.884,-1.22,-0.654,-0.836
CN(C)C(=O)[C@@]1(Cc2ccccc2)N=C(c2ccc(OCCCO)cc2)O[C@H]1c1ccccc1CN=[N+]=[N-],0.968,1.29 (inactive),0.329,0.319,0.587,2.49,0.797,1.29,-0.25,1.14
CN1C(=O)C2C=CC(C(O)c3ccc(Br)cc3)N(N(c3ccccc3)c3ccccc3)C2C1=O (stereo not given),0.296,0.49 (inactive),-0.0003,-0.0976,0.106,1.04,-0.068,0.676,-0.815,0.951
O=C(NN=C1C[C@@H](O)[C@@H](O)[C@@H]2[C@@H]3C(=O)N(c4ccc(F)cc4F)C(=O)[C@@H]3CC[C@@H]12)OCc1ccccc1,0.458,-0.662 (inactive),0.0952,-0.123,0.129,0.229,0.3,0.661,0.272,0.247

Compound,composite z-score (Albumin (Bos taurus)),composite Z-score [1],composite z-score [2],composite z-score [3],composite z-score [4],composite z-score [5],composite z-score [6],composite z-score (Sam68 (KHDRBS1)),composite z-score [7],composite z-score [8]
CC(C)(C)OC(=O)CC[C@]1(C(N)=O)COC(c2ccc(OCCCO)cc2)=N1,0.617,1.43 (inactive),0.324,0.357,0.983,2.97,1.44,1.21,0.0555,-0.207
O=C1CCCC=C1C(O)CCOCc1ccccc1 (stereo not given),-0.492,-0.32 (inactive),-0.0072,-0.108,-0.0262,-0.202,-0.195,-0.887,0.309,-0.299
COCCCNC(=O)[C@]1(CCC(=O)OC(C)(C)C)N=C(c2ccc(OCCCO)cc2)O[C@@H]1c1ccccc1N=[N+]=[N-],0.913,0.201 (inactive),0.534,-0.092,0.725,3.09,0.0106,1.31,-0.18,1.17
COCCOC(=O)N1C(=O)[C@@]2(c3cc(C#CCNC(N)=O)ccc31)[C@H](c1ccccc1OCCO)N1[C@H](c3ccccc3)[C@H](c3ccccc3)OC(=O)[C@H]1[C@@H]2C(=O)N1CCN(c2ncccn2)CC1,0.583,0.339 (inactive),0.169,-0.0028,0.537,1.92,0.579,1.32,-0.119,1.06
CC(CCC(=O)OC[C@H]1O[C@H](C#Cc2ccccc2)C=C[C@@H]1Oc1ccc(C)cc1)=NOC[C@@H](O)COCc1ccco1,-0.515,-0.142 (inactive),-0.781,-0.306,-0.451,-0.128,-0.547,-1.96,-3.83,-3.95
COc1ccc([Si](C)(C)[C@@H]2[C@@H](CCO)O[C@]3(C(=O)N(Cc4ccc(NC(C)=O)cc4)c4ccccc43)[C@H]2C)cc1,0.78,0.19 (inactive),0.217,0.0884,0.574,1.08,0.222,1.15,0.465,1.1
COc1ccccc1CN1C(=O)c2ccccc2[C@@H](C(=O)NCC(F)(F)F)[C@@H]1c1ccc(CO)cc1,0.522,-0.786 (inactive),-0.15,-0.167,0.595,0.839,0.0761,1.33,-0.365,0.721
CC[C@@H](c1ccccc1)n1c(=O)n2n(c1=O)[C@H]1[C@H](O)[C@@H]3O[C@@H]3C(=NOCC(C)C)[C@H]1CC2,-0.231,-0.0127 (inactive),-0.0189,-0.0986,0.308,0.0644,0.422,0.362,-0.086,0.0275
CC(C)(C)N1C(=O)[C@H]2[C@H]3[C@H](O)[C@H](O)CC(=NOCc4ccccc4)[C@@H]3CC[C@H]2C1=O,0.8,0.588 (inactive),0.111,-0.131,0.675,0.384,0.532,1.17,0.831,0.694
CCCC[C@@H]1C[C@H]1[C@@H](NS(=O)(=O)c1cccc2cccnc12)c1ccc(-c2ccccc2)cc1,0.41,-0.325 (inactive),0.106,-0.0817,0.529,0.92,-0.222,-0.0217,-1,0.119
COC(=O)[C@@H]1CC[C@H](C)[C@@H](c2ccc(C)cc2)N1C(=O)c1ccc(C=NOC(C)CN2CCCCc3nc(C)c(C)cc32)cc1 (stereo not given in full),0.594,-0.317 (inactive),0.0916,-0.0707,-0.0862,0.125,0.388,0.0689,0.62,0.951
CC(=O)O[C@H]1C2=C(C(=O)[C@@H]3O[C@@H]31)[C@H]1C(C)O[C@@H]2[C@@]23C(=O)[C@@H]4O[C@@H]4[C@@H](O)C2=CO[C@H](C)[C@@H]13 (stereo not given in full),0.922,0.112 (inactive),0.0026,-0.0937,-0.0716,-0.519,-0.283,-0.113,0.249,-0.629
CC(C)[C@H](NC(=O)OC(C)(C)C)[C@@H](O)CC(=O)OC(C)(C)C,-0.493,0.0831 (inactive),-0.235,-0.144,-0.602,-0.361,-0.202,-1.73,-0.646,-0.744
COCC1=C2[C@@H](CCc3ccccc3)OB(O)C[C@@H]2n2c(=O)n(-c3ccccc3)c(=O)n2C1,0.352,-0.532 (inactive),-0.0204,-0.0649,0.0995,-0.0955,0.0421,-0.0265,0.198,-0.0151
COc1ccccc1CN1C(=O)c2ccccc2[C@@]2(Cc3ccccc3N(C(C)C)C2=O)[C@@H]1c1ccc(CO)cc1,0.282,0.0371 (inactive),-0.0581,-0.117,-0.0384,0.209,0.21,-0.067,-0.381,0.262
COC(=O)[C@@]1(Cc2ccccc2)[C@H]2c3cc(C(=O)N4CCCC4)n(Cc4ccccn4)c3C[C@H]2CN1C(=O)c1ccccc1,0.939,0.193 (inactive),0.697,0.284,0.834,3.44,0.596,1.29,0.331,1.04
CC(C)[C@@H](OCc1ccccc1)[C@H](C)C=NOC[C@@H](C)[C@H](OCc1ccccc1)C(C)C,-0.248,-0.161 (inactive),-0.0111,-0.126,-0.265,-0.393,-0.0427,-0.24,0.457,0.31
